“And” between values parts separate entries of the source, which are not always exact repeats. Equal values may be shown once. Records with an inconclusive call do not appear. Some structures have more than one record in an assay (separate samples or runs), and their calls can disagree. The source made the active and inactive calls. Unless noted, the call rests on the fitted dose curve; in most records, active means well fitted curve in the direction sought with a large enough effect in the repeat runs; inconclusive means weak or mixed curves; inactive means no such curve, though single readings can be large; an effect the other way counts as inactive or inconclusive.

The nature of test [1]: qHTS assay to identify small molecule agonists of the hypoxia (HIF-1) signaling pathway - cell viability counter screen (AID 1224844; calls by dose curve; further: nearly all actives have a fitted effect of over 50% in size; further: potency means the concentration at half of the fitted maximal effect). The settings on record: HRE-bla ME-180 viability, CellTiter-Glo luminescence, 17 h; series mostly up to 76.8 µM. The procedure, abridged:
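Luminescent ATP content (CellTiter-Glo, 30 min, room temperature) served as the viability measure in HRE-bla ME-180 cells exposed to compounds for 17 hrs in low-serum medium (0.5% dialyzed FBS).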
(Quantitative high-throughput screening tests each substance at several concentrations.)

Test [2] in a line: qHTS assay to identify small molecule agonists of H2AX (AID 1224845; active means well fitted activation curve with a large enough effect in the signal ratio in the repeat runs, not every such curve was filed as active; the % refers to the signal ratio). To be noted: CHO-K1 phospho-H2AX Ser139 HTRF, 3 h; series mostly up to 154 µM. In short, it runs like this: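 Wild-type CHO-K1 cells, plated overnight, exposed 3hr at 37C to 15 concentrations (0.76% DMSO final). Lysed, then HTRF anti-pH2AX (S139) cryptate and anti-H2AX-d2 antibodies, 24 hr room temperature; 665/620 nm emission read.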

The nature of test [3]: qHTS assay to identify small molecule agonists of the hypoxia (HIF-1) signaling pathway (AID 1224846; active means well fitted activation curve with a large enough effect in the signal ratio in the repeat runs, not every such curve was filed as active; the % refers to the signal ratio). To be noted: HRE-bla ME-180 cells, beta-lactamase ratio, 17 h; series mostly up to 76.8 µM. In short, it runs like this: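 Measured by blue/green FRET after loading CCF4-AM: beta-lactamase expressed from a hypoxia response element in ME-180 cells. Test agents were delivered in DMSO and left 17 hrs; cells had been plated 5 hrs earlier in low-serum (0.5% dialyzed FBS) medium.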

Test [4] can be described thus: qHTS RealTime-Glo MT Cell Viability Assay in HepG2 cells - 24 hour (AID 1224867). Further: nearly all actives have a fitted effect of over 50% in size. To be noted: RealTime-Glo luminescence; series mostly up to 76.8 µM. The procedure, abridged: (§1)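 Cell number in HepG2 cultures estimated from NanoLuc luminescence generated by metabolic reduction of a prosubstrate by living cells. The homogeneous, nonlytic format allowed repeated reads at 0, 8, 16, 24, 32 and 40 h of compound exposure.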

A short description of test [5]: qHTS RealTime-Glo MT Cell Viability Assay in HEK293 cells - 32 hour (AID 1224868). Further: nearly all actives have a fitted effect of over 50% in size. Further: potency means the concentration at half of the fitted maximal effect. The settings on record: RealTime-Glo luminescence; series mostly up to 76.8 µM. The procedure, abridged:
(§2)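 Homogeneous bioluminescent viability format in HEK293 cells (600 cells/well). Following 5 h at 37 C/5% CO2, 23 nL compound was pintooled; the signal was measured repeatedly during 40 h incubation.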

A short description of test [6]: qHTS RealTime-Glo MT Cell Viability Assay in HepG2 cells - 40 hour (AID 1224870). Further: nearly all actives have a fitted effect of over 50% in size. Further: potency means the concentration at half of the fitted maximal effect. The settings on record: RealTime-Glo luminescence; series mostly up to 76.8 µM. In short, it runs like this: (§3)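 HepG2 cells (600/well) mixed with RealTime-Glo MT reagent, settled 5 h at 37 C/5% CO2 before compound addition. Nonlytic NanoLuc luminescence from viable-cell prosubstrate reduction read repeatedly during 40 h treatment at 37 C.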

Test [7] can be described thus: A CellTox Green Cytotoxicity Assay to monitor cytotoxicity in HEK293 cells - 40 hour (AID 1224871). Further: nearly all actives have a fitted effect of over 45% in size. Further: potency means the concentration at half of the fitted maximal effect. The settings on record: CellTox Green fluorescence; series mostly up to 76.8 µM. The procedure, abridged: (§4)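 Each value comes from one timepoint of a single continuous run in which HEK293 cells with CellTox Green were exposed to compound for up to 40 h at 37 C, dye fluorescence rising with cell death.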

A short description of test [8]: qHTS RealTime-Glo MT Cell Viability Assay in HEK293 cells - 16 hour (AID 1224872). To be noted: RealTime-Glo luminescence; series mostly up to 76.8 µM. The procedure, abridged:
as §2

Test [9] is described as follows: qHTS RealTime-Glo MT Cell Viability Assay in HepG2 cells - 8 hour (AID 1224873). Further: nearly all actives have a fitted effect of over 55% in size. Further: potency means the concentration at half of the fitted maximal effect. To be noted: RealTime-Glo luminescence; series mostly up to 76.8 µM. In short, it runs like this: as §3
Test [10] can be described thus: qHTS RealTime-Glo MT Cell Viability Assay in HEK293 cells - 40 hour (AID 1224874). Further: nearly all actives have a fitted effect of over 50% in size. The settings on record: RealTime-Glo luminescence; max response: stronger effect = lower value. The procedure, abridged: (§5)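 qHTS format; HEK293 cells with NanoLuc/prosubstrate reagent, 37 C/5% CO2 for 5 h pre-dosing; compounds 23 nL in DMSO; luminescence at each time point reflects viable cells.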

The nature of test [11]: A CellTox Green Cytotoxicity Assay to monitor cytotoxicity in HEK293 cells - 24 hour (AID 1224875). Further: nearly all actives have a fitted effect of over 45% in size. Further: potency means the concentration at half of the fitted maximal effect. The settings on record: CellTox Green fluorescence; series mostly up to 76.8 µM. In short, it runs like this:
as §4

The nature of test [12]: A CellTox Green Cytotoxicity Assay to monitor cytotoxicity in HepG2 cells - 16 hour (AID 1224876). Further: nearly all actives have a fitted effect of over 45% in size. Further: potency means the concentration at half of the fitted maximal effect. The settings on record: CellTox Green fluorescence; series mostly up to 76.8 µM. In short, it runs like this:
(§6)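 Continuous culture of HepG2 cells with a membrane-impermeant DNA dye; rising fluorescence marks dead cells. Compound exposure lasted up to 40 h at 37 C, with reads every 8 h from 0 h.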

A short description of test [13]: qHTS RealTime-Glo MT Cell Viability Assay in HepG2 cells - 32 hour (AID 1224877). Further: nearly all actives have a fitted effect of over 55% in size. To be noted: RealTime-Glo luminescence; series mostly up to 76.8 µM. The procedure, abridged:
as §1

Test [14] in a line: A CellTox Green Cytotoxicity Assay to monitor cytotoxicity in HepG2 cells - 24 hour (AID 1224878). Further: nearly all actives have a fitted effect of over 45% in size. Further: potency means the concentration at half of the fitted maximal effect. To be noted: CellTox Green fluorescence; series mostly up to 76.8 µM. In short, it runs like this:
as §6

Test [15] is described as follows: A CellTox Green Cytotoxicity Assay to monitor cytotoxicity in HepG2 cells - 40 hour (AID 1224879). Further: nearly all actives have a fitted effect of over 40% in size. Further: potency means the concentration at half of the fitted maximal effect. To be noted: CellTox Green fluorescence; series mostly up to 76.8 µM. In short, it runs like this:
as §6

Test [16] is described as follows: qHTS RealTime-Glo MT Cell Viability Assay in HEK293 cells - 0 hour (AID 1224880). To be noted: RealTime-Glo luminescence; series mostly up to 76.8 µM. In short, it runs like this:
as §5

The nature of test [17]: A CellTox Green Cytotoxicity Assay to monitor cytotoxicity in HEK293 cells - 0 hour (AID 1224869). Further: nearly all actives have a fitted effect of over 50% in size. The settings on record: CellTox Green fluorescence; series mostly up to 76.8 µM. The procedure, abridged: as §4
Test [18] in a line: qHTS assay to identify small molecule agonists of H2AX - cell viability counter screen (AID 1224847; calls by dose curve; further: top concentration of the series differs between compounds; nearly all actives have a fitted effect of over 30% in size). To be noted: CHO-K1 viability, CellTiter-Glo luminescence, 3 h; series mostly up to 154 µM. The procedure, abridged: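 For this counter screen, overnight-attached CHO-K1 cells received test compounds (15 concentrations, 0.76% DMSO final); 3 hr later at 37C, CellTiter-Glo reagent was added and luminescence recorded after 30 min at room temperature.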

Test [19] is described as follows: qHTS assay to identify small molecule agonists of the estrogen related receptor (ERR) signaling pathway from Tox21 library (AID 1224849; calls by dose curve; further: nearly all actives have a fitted effect of over 15% in size). The settings on record: ERR reporter cell line, ONE-Glo luciferase, 18 h. The procedure, abridged:
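We plated ERR reporter cells, waited 6 h, added compounds in DMSO by pin tool and incubated them 18 h at 37 C. ONE-Glo was then added and luminescence read after 30 min.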

Test [20] can be described thus: qHTS assay to identify small molecule antagonists of the estrogen related receptor (ERR) signaling pathway from Tox21 library (AID 1224848). Further: nearly all actives have a fitted effect of over 50% in size. To be noted: ERR reporter cell line, luciferase antagonist mode, 18 h; series mostly up to 92.4 µM. The procedure, abridged:
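Luminescent reporter read-out (ONE-Glo) from NTP's ERR cell line after 18 h treatment at 37 C with DMSO-dissolved Tox21 compounds; cells pre-plated 6 h beforehand at 2,000 per well.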
On the % scale 0 is the no-effect control and ±100 the full control effect.

As to `C[N+]1(CCC(C(N)=O)(c2ccccc2)c2ccccc2)CCCCC1`, the Potency entry in [1], in test [2], in test [4], in test [5], in [6] and in test [7] was “inactive” throughout. The Potency entry in test [8], in test [9], in test [11], in test [12], in test [13] and in [14] was “inactive” throughout. In test [15], the Potency entry is “inactive”. Besides, the outcome in test [3] and in test [16] was inactive. Also, in test [10], the max response was 0.771% (inactive).

For the compound `CCCCC(CC)CO[N+](=O)[O-]` (stereo not drawn), the Potency result in [1], in test [2], in test [4], in [5], in test [17] and in test [6] was “inactive” throughout. Moreover, the Potency result in test [7], in [8], in [9], in test [11], in [12] and in test [13] was “inactive” each time. The Potency entry in test [14] and in test [15] was “inactive” each time. Further, the result in test [3] and in test [16] was inactive. Besides, the max response in [10] is -1.82% (inactive).

With `CC1(C)[C@H](C(=O)O[C@H](C#N)c2cccc(Oc3ccccc3)c2)[C@@H]1C=C(Br)Br`, the Potency entry in [1], in test [2], in test [18], in test [4], in test [5] and in [17] was “inactive” in each case. The Potency entry in test [6], in test [7], in test [8], in [9], in test [11] and in test [12] was “inactive” in each case. The Potency entry in test [13] and in test [14] was “inactive” in each case. Besides, the activity change, positive = activation in [19] (at 92.4 µM (top of the series)) was -23.2% (inactive) and -24.2% (inactive). Further, the max response in [10] is -8.94% (inactive) and -16.3% (inactive). In addition, in [16], the outcome was inactive.

Turning to `CC(=O)OC(c1ccccc1)C(Cl)(Cl)Cl` (stereo not drawn), the Potency entry in test [1], in test [2], in test [5], in test [17], in test [6] and in test [8] was “inactive” throughout. Further, the Potency result in test [9] and in test [13] was “inactive” in each case. Also, the result in [3] and in [16] was inactive. The Potency is 19.5 µM (active) in test [7]; 19.5 µM (active) in test [11]; 21.9 µM (active) in [12]; 21.9 µM (active) in [14]; 21.9 µM (active) in [15]. The max response in test [10] is -15.9% (inactive).

`O=[N+]([O-])c1cc(Cl)c(Cl)cc1Cl`: the Potency result in test [1], in test [18], in [20], in test [4], in test [5] and in test [17] was “inactive” in each case. Besides, the Potency result in test [6], in test [8], in [9], in [12], in [13] and in test [14] was “inactive” each time. In addition, the Potency result in test [15] is “inactive”. Moreover, the outcome in test [3] and in test [16] was inactive. For the same compound, the activity change, positive = activation in test [19] (at 92.4 µM (top of the series)) is 0.191% (inactive). The max response in [10] is 2.2% (inactive).

For the compound `C[C@H]1[C@@H]2Cc3ccc(O)cc3[C@@]1(C)CCN2C`, the Potency result in test [1], in [18], in [20], in [4], in [5] and in [17] was “inactive” each time. The Potency result in [6], in test [8], in test [9], in test [11], in [12] and in [13] was “inactive” in each case. Besides, the Potency entry in test [14] is “inactive”. Also, the outcome in test [3] and in test [16] was inactive. In addition, the activity change, positive = activation in [19] (at 240 µM (top of the series)) is 8.81% (inactive). Besides, the max response in test [10] was -5.05% (inactive).

Turning to `CCOc1cccc(C2(N3CCN(c4ccccc4)CC3)CCC(C)CC2)c1` (stereo not drawn), the Potency result in test [1], in test [2], in [4], in [5], in test [17] and in [6] was “inactive” throughout. In addition, the Potency entry in [7], in test [8], in test [9], in [11], in [12] and in [13] was “inactive” throughout. Further, the Potency entry in test [14] and in test [15] was “inactive” each time. Also, the outcome in test [3] and in test [16] was inactive. In test [10], the max response is -7.17% (inactive).

Take `C[C@]12C=CC3=C4CCC(=O)C=C4CC[C@H]3[C@@H]1CC[C@@H]2O`: the Potency entry in test [1], in test [4], in test [5], in [17], in test [6] and in [7] was “inactive” throughout. The Potency result in test [8], in test [9], in [11], in test [12], in [13] and in [14] was “inactive” in each case. In addition, in [15], the Potency entry was “inactive”. Also, the result in test [3] and in test [16] was inactive. Also, the max response in test [10] is -25.8% (inactive).

For `CN1C[C@H](C(=O)N[C@]2(C)O[C@@]3(O)[C@@H]4CCCN4C(=O)[C@H](Cc4ccccc4)N3C2=O)C=C2c3cccc4[nH]cc(c34)C[C@H]21`, the Potency in test [1] was 24.7 µM (active) and 14.4 µM (active); in [5], 27.7 µM (active) and inactive; in [9], 13.9 µM (active) and 12.8 µM (active). The Potency entry in [18], in [7], in [8], in test [11], in test [12] and in test [14] was “inactive” throughout. Moreover, the max response in [10] is -10.8% (inactive). For the same compound, the result in test [16] was inactive.

For `C[N+](C)(C)CCOC(=O)C(O)(c1ccccc1)c1ccccc1`, the Potency entry in [1], in test [18], in test [5], in [7], in test [8] and in test [9] was “inactive” throughout. Further, the Potency entry in test [11], in test [12], in test [14] and in [15] was “inactive” each time. Further, the outcome in test [3] and in test [16] was inactive. Moreover, the Potency in test [6] was 23.9 µM (active). The max response in test [10] is 0.291% (inactive).

These data come from PubChem BioAssay (Tox21).
